Measured values published in the supplement of paper PMC9262897, “Low-cost anti-mycobacterial drug discovery using engineered E. coli” (Nature Communications, 2022).
Structures can show the parent of a compound that is named as a salt. ± gives the standard deviation of the averaged measurements.

Key:
Test in all cases: growth (OD600 after 10 h); higher = more growth (less inhibition)
[1] = tested on: E. coli TESEC Alr+ wild-type control; details: compound 0.1 mM; raw OD600 reference: median of DMSO wells 0.241, cell-free background 0.041
Description: (§1)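 TESEC Mtb Alr E. coli, or the Alr+ wild-type control, in 384-well plates with Prestwick library compounds at 0.1 mM and 1% DMSO, across arabinose induction levels of 1E3 to 1E7 nM. Growth is read as OD600 after 10 h at 37 °C in triplicate biological replicates.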

E. coli TESEC Mtb Alr [2] = details: compound 0.1 mM
Description: as §1

E. coli TESEC Mtb Asd = details: compound 0.1 mM
Description: (§2)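 TESEC E. coli strains in which the native enzyme is deleted and replaced by arabinose-inducible Mtb Asd, DapB, CysH or TrpD, each grown in its selective medium. Strains were screened against the Prestwick library at 0.1 mM and 1% DMSO in 384-well format at low and high arabinose induction. Growth is read as OD600 after 10 h in triplicate.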

E. coli TESEC Mtb DapB = details: compound 0.1 mM
Description: as §2

E. coli TESEC Mtb Alr [3] = details: compound 0.1 mM; remark: listed apart in the source
Description: (§3)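 TESEC Mtb Alr E. coli (ΔaraC ΔtolC ΔentC Δalr ΔdadX, arabinose-inducible Mtb Alr) or the Alr+ wild-type control strain, grown in defined M9-fructose medium without D-alanine in 96-well plates with Prestwick library compounds at 0.1 mM and 1% DMSO. Low Alr induction is 0.1 µM arabinose and high induction is 10 mM arabinose.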

[4] = tested on: E. coli TESEC Alr+ wild-type control; details: compound 0.1 mM; raw OD600 reference: median of DMSO wells 0.49, cell-free background 0.052
Description: as §3

[5] = arabinose 1000 nM, raw OD600 reference: median of DMSO wells 0.294, cell-free background 0.041
[6] = arabinose 10000 nM, raw OD600 reference: median of DMSO wells 0.264, cell-free background 0.041
[7] = arabinose 100000 nM, raw OD600 reference: median of DMSO wells 0.201, cell-free background 0.041
[8] = arabinose 1000000 nM, raw OD600 reference: median of DMSO wells 0.193, cell-free background 0.041
[9] = arabinose 10000000 nM, raw OD600 reference: median of DMSO wells 0.146, cell-free background 0.041
[10] = arabinose induction (level): High, raw OD600 reference: median of DMSO wells 0.331, cell-free background 0.041
[11] = arabinose induction (level): Low, raw OD600 reference: median of DMSO wells 0.417, cell-free background 0.041
[12] = arabinose induction (level): High, raw OD600 reference: median of DMSO wells […], cell-free background 0.041
[13] = arabinose induction (level): Low, raw OD600 reference: median of DMSO wells 0.227, cell-free background 0.041
[14] = arabinose 100 nM, raw OD600 reference: median of DMSO wells 0.413, cell-free background 0.052
[15] = arabinose 10000000 nM, raw OD600 reference: median of DMSO wells […], cell-free background 0.052

## CC(=O)O[C@]1(C(C)=O)CC[C@H]2[C@@H]3C=C(Cl)C4=CC(=O)CC[C@]4(C)[C@H]3CC[C@@]21C [Chlormadinone acetate]
[1]
  growth: 0.15 ± 0.0069
E. coli TESEC Mtb Alr [2]; [5]
  growth: 0.156 ± 0.0078
E. coli TESEC Mtb Alr [2]; [6]
  growth: 0.0802 ± 0.014
E. coli TESEC Mtb Alr [2]; [7]
  growth: 0.148 ± 0.0022
E. coli TESEC Mtb Alr [2]; [8]
  growth: 0.0653 ± 0.0047
E. coli TESEC Mtb Alr [2]; [9]
  growth: 0.11 ± 0.0088
E. coli TESEC Mtb Asd; [10]
  growth: 0.12 ± 0.0098
E. coli TESEC Mtb Asd; [11]
  growth: 0.0867 ± 0.0071
E. coli TESEC Mtb DapB; [12]
  growth: 0.0988 ± 0.0082
E. coli TESEC Mtb DapB; [13]
  growth: 0.109 ± 0.029
E. coli TESEC Mtb Alr [3]; [14]
  growth: 0.3733 ± 0.0037
E. coli TESEC Mtb Alr [3]; [15]
  growth: 0.203 ± 0.03

## CN1Cc2c(N)cccc2C(c2ccccc2)C1 (configuration not stated) [Nomifensine maleate]
[1]
  growth: 0.225 ± 0.0061
E. coli TESEC Mtb Alr [2]; [5]
  growth: 0.273 ± 0.0089
E. coli TESEC Mtb Alr [2]; [6]
  growth: 0.249 ± 0.0043
E. coli TESEC Mtb Alr [2]; [7]
  growth: 0.19 ± 0.036
E. coli TESEC Mtb Alr [2]; [8]
  growth: 0.1674 ± 0.0015
E. coli TESEC Mtb Alr [2]; [9]
  growth: 0.141 ± 0.0063
E. coli TESEC Mtb Asd; [10]
  growth: 0.243 ± 0.026
E. coli TESEC Mtb Asd; [11]
  growth: 0.357 ± 0.038
E. coli TESEC Mtb DapB; [12]
  growth: 0.175 ± 0.013
E. coli TESEC Mtb DapB; [13]
  growth: 0.181 ± 0.025
[4]
  growth: 0.498 ± 0.078
E. coli TESEC Mtb Alr [3]; [14]
  growth: 0.4122 ± 0.0024
E. coli TESEC Mtb Alr [3]; [15]
  growth: 0.348 ± 0.019

## CC(=O)Oc1cc(C(C)C)c(OCCN(C)C)cc1C [Moxisylyte hydrochoride]
[1]
  growth: 0.219 ± 0.0037
E. coli TESEC Mtb Alr [2]; [5]
  growth: 0.245 ± 0.055
E. coli TESEC Mtb Alr [2]; [6]
  growth: 0.273 ± 0.0074
E. coli TESEC Mtb Alr [2]; [7]
  growth: 0.179 ± 0.017
E. coli TESEC Mtb Alr [2]; [8]
  growth: 0.155 ± 0.003
E. coli TESEC Mtb Alr [2]; [9]
  growth: 0.14 ± 0.00075
E. coli TESEC Mtb Asd; [10]
  growth: 0.297 ± 0.046
E. coli TESEC Mtb Asd; [11]
  growth: 0.441 ± 0.041
E. coli TESEC Mtb DapB; [12]
  growth: 0.171 ± 0.0028
E. coli TESEC Mtb DapB; [13]
  growth: 0.247 ± 0.053
[4]
  growth: 0.533 ± 0.029
E. coli TESEC Mtb Alr [3]; [14]
  growth: 0.41 ± 0.0064
E. coli TESEC Mtb Alr [3]; [15]
  growth: 0.242 ± 0.13

## Cc1nnc(NS(=O)(=O)c2ccc(N)cc2)s1 [Sulfamethizole]
[1]
  growth: 0.254 ± 0.0053
E. coli TESEC Mtb Alr [2]; [5]
  growth: 0.288 ± 0.011
E. coli TESEC Mtb Alr [2]; [6]
  growth: 0.236 ± 0.004
E. coli TESEC Mtb Alr [2]; [7]
  growth: 0.211 ± 0.032
E. coli TESEC Mtb Alr [2]; [8]
  growth: 0.155 ± 0.0088
E. coli TESEC Mtb Alr [2]; [9]
  growth: 0.139 ± 0.0043
E. coli TESEC Mtb Asd; [10]
  growth: 0.326 ± 0.045
E. coli TESEC Mtb Asd; [11]
  growth: 0.433 ± 0.018
E. coli TESEC Mtb DapB; [12]
  growth: 0.189 ± 0.0042
E. coli TESEC Mtb DapB; [13]
  growth: 0.183 ± 0.0058
[4]
  growth: 0.462 ± 0.018
E. coli TESEC Mtb Alr [3]; [14]
  growth: 0.411 ± 0.011
E. coli TESEC Mtb Alr [3]; [15]
  growth: 0.33 ± 0.011

## Nc1nc2c(ncn2COC(CO)CO)c(=O)[nH]1 [Ganciclovir]
[1]
  growth: 0.236 ± 0.0046
E. coli TESEC Mtb Alr [2]; [5]
  growth: 0.283 ± 0.0092
E. coli TESEC Mtb Alr [2]; [6]
  growth: 0.2718 ± 0.0013
E. coli TESEC Mtb Alr [2]; [7]
  growth: 0.202 ± 0.023
E. coli TESEC Mtb Alr [2]; [8]
  growth: 0.183 ± 0.003
E. coli TESEC Mtb Alr [2]; [9]
  growth: 0.136 ± 0.0066
E. coli TESEC Mtb Asd; [10]
  growth: 0.314 ± 0.011
E. coli TESEC Mtb Asd; [11]
  growth: 0.411 ± 0.019
E. coli TESEC Mtb DapB; [12]
  growth: 0.21 ± 0.023
E. coli TESEC Mtb DapB; [13]
  growth: 0.245 ± 0.013
[4]
  growth: 0.473 ± 0.057
E. coli TESEC Mtb Alr [3]; [14]
  growth: 0.417 ± 0.016
E. coli TESEC Mtb Alr [3]; [15]
  growth: 0.365 ± 0.0063

## COc1cc([C@@H]2c3cc4c(cc3[C@@H](O[C@@H]3O[C@@H]5CO[C@@H](C)O[C@H]5[C@H](O)[C@H]3O)[C@H]3COC(=O)[C@H]23)OCO4)cc(OC)c1O [Etoposide]
[1]
  growth: 0.0715 ± 0.0031
E. coli TESEC Mtb Alr [2]; [5]
  growth: 0.0527 ± 0.0019
E. coli TESEC Mtb Alr [2]; [6]
  growth: 0.04273 ± 0.00025
E. coli TESEC Mtb Alr [2]; [7]
  growth: 0.0604 ± 0.0031
E. coli TESEC Mtb Alr [2]; [8]
  growth: 0.0501 ± 0.00056
E. coli TESEC Mtb Alr [2]; [9]
  growth: 0.1106 ± 0.0011
E. coli TESEC Mtb Asd; [10]
  growth: 0.112 ± 0.015
E. coli TESEC Mtb Asd; [11]
  growth: 0.0831 ± 0.013
E. coli TESEC Mtb DapB; [12]
  growth: 0.113 ± 0.0098
E. coli TESEC Mtb DapB; [13]
  growth: 0.0846 ± 0.011
[4]
  growth: 0.142 ± 0.0036
E. coli TESEC Mtb Alr [3]; [14]
  growth: 0.129 ± 0.02
E. coli TESEC Mtb Alr [3]; [15]
  growth: 0.0985 ± 0.018
